Among the data in PubChem BioAssay (Tox21) are Potency, cytotoxicity and activity change, negative = cytotoxicity values, retold here.

Test [1] in a line: A CellTox Green Cytotoxicity Assay to monitor cytotoxicity in HepG2 cells - 0 hour (AID 1224882). Note: nearly all actives have a fitted effect of over 35% in size. The method, boiled down: (§1)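 HepG2 cells, 600/well, preincubated 5 h with CellTox Green dye, then exposed to Tox21 compounds in DMSO at 37 C for up to 40 h. Dead-cell DNA fluorescence read at the indicated time point.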
Test [2] is described as follows: A CellTox Green Cytotoxicity Assay to monitor cytotoxicity in HepG2 cells - 32 hour (AID 1224883). Note: nearly all actives have a fitted effect of over 50% in size. Note: potency is the fitted concentration of half-maximal effect. In short, it runs like this:
as §1

Test [3] is described as follows: A CellTox Green Cytotoxicity Assay to monitor cytotoxicity in HEK293 cells - 8 hour (AID 1224884). Note: nearly all actives have a fitted effect of over 35% in size. Note: potency is the fitted concentration of half-maximal effect. The method, boiled down: (§2)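 HEK293 cells, 600/well, were preincubated 5 hours and then exposed to compounds at 37 C for up to 40 hours. A cell-impermeant cyanine dye staining dead-cell DNA was read by fluorescence at 0, 8, 16, 24, 32 and 40 h time points.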
Test [4] can be described thus: qHTS RealTime-Glo MT Cell Viability Assay in HepG2 cells - 16 hour (AID 1224885). Note: nearly all actives have a fitted effect of over 50% in size. Note: potency is the fitted concentration of half-maximal effect. The method, boiled down: (§3)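 HepG2 suspension premixed with RealTime-Glo reagents is plated at 600 cells per well and left 5 h at 37 C/5% CO2. Compounds in DMSO then go in, and bioluminescence reflecting viable cell number is recorded over 40 h.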
Test [5] is described as follows: qHTS RealTime-Glo MT Cell Viability Assay in HEK293 cells - 24 hour (AID 1224886). For activity change, negative = cytotoxicity: top concentration of the series differs between compounds. Note: nearly all actives have a fitted effect of over 50% in size. Note: potency is the fitted concentration of half-maximal effect. In short, it runs like this: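 Reads taken at 0, 8, 16, 24, 32 and 40 h from the same wells. HEK293 cells (600/well) carried RealTime-Glo reagents from seeding, with compound added after a 5 h settle at 37 C.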
In general terms: Quantitative high-throughput screening tests each substance at several concentrations.

Test [6] is described as follows: qHTS RealTime-Glo MT Cell Viability Assay in HEK293 cells - 8 hour (AID 1224887). For activity change, negative = cytotoxicity: top concentration of the series differs between compounds. Note: nearly all actives have a fitted effect of over 50% in size. Note: potency is the fitted concentration of half-maximal effect. The method, boiled down:
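600 cells/well were plated with the nonlytic NanoLuc/prosubstrate reagent, pre-incubated 5 h, then given 23 nL of compound in DMSO. Incubation at 37 C for 40 h, with luminescence from viable-cell-reduced substrate read repeatedly from 0 h.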

Test [7] is described as follows: A CellTox Green Cytotoxicity Assay to monitor cytotoxicity in HEK293 cells - 16 hour (AID 1224888). Note: nearly all actives have a fitted effect of over 35% in size. Note: potency is the fitted concentration of half-maximal effect. In short, it runs like this: as §2
Test [8] is described as follows: qHTS RealTime-Glo MT Cell Viability Assay in HepG2 cells - 0 hour (AID 1224889). Note: nearly all actives have a fitted effect of over 50% in size. The method, boiled down: as §3
Test [9] in a line: A CellTox Green Cytotoxicity Assay to monitor cytotoxicity in HepG2 cells - 8 hour (AID 1224890). Note: nearly all actives have a fitted effect of over 45% in size. Note: potency is the fitted concentration of half-maximal effect. In short, it runs like this:
as §1

Test [10] is described as follows: A CellTox Green Cytotoxicity Assay to monitor cytotoxicity in HEK293 cells - 32 hour (AID 1224881). Note: nearly all actives have a fitted effect of over 40% in size. Note: potency is the fitted concentration of half-maximal effect. The method, boiled down: as §2

The structures appear in SMILES notation. Where “and” joins values, the source holds several entries; their conditions need not be identical. Equal entries are not always repeated. Unmarked numbers belong to inactive results. Records with an inconclusive call do not appear. Calls of active or inactive are those of the source. Calls come from the whole dose curve; as a rule, active = well fitted curve in the direction sought with a large enough effect in the repeat runs; inconclusive = weak or mixed curves; inactive = no such curve, though single readings can be large; an effect the other way counts as inactive or inconclusive.
% is set by controls: 0 for no effect and ±100 for the full control effect.

As to `CC(=O)C(Cl)C(=O)N(C)C` (configuration not stated), the Potency result in test [1], in [2], in test [3], in test [4], in [5] and in test [6] was “inactive” throughout. Moreover, the Potency result in test [7], in test [8] and in test [9] was “inactive” each time.

For `CC[C@]1(O)CC[C@H]2[C@@H]3CCC4=CCCC[C@@H]4[C@H]3CC[C@@]21C`, the Potency entry in [10], in test [1], in test [3], in test [4], in test [6] and in test [7] was “inactive” each time. The Potency entry in test [8] and in [9] was “inactive” throughout.

On to `CCC(OC(C)=O)C(CC(C)NC)(c1ccccc1)c1ccccc1` (configuration not stated), for which the Potency in test [10] is 62.2 µM (active); in test [5] it was 55400 nM (active); in test [7], 62200 nM (active). Also, the Potency entry in [1] is “inactive”.

In the case of `CC1CN1` (configuration not stated), the Potency result in [1], in [2], in test [3], in test [4], in test [5] and in [6] was “inactive” throughout. For the same compound, the Potency entry in test [7], in [8] and in test [9] was “inactive” in each case.

Consider `CCCCCCC[CH2][Sn]([Cl])([Cl])[CH2]CCCCCCC`, for which the Potency result in test [1], in test [2], in test [3], in test [4], in test [5] and in test [6] was “inactive” each time. In addition, the Potency result in test [7], in [8] and in test [9] was “inactive” each time.

On to `O=C(CCCCl)c1ccc(F)cc1`, for which the Potency result in test [1], in test [2], in test [3], in [4], in test [5] and in test [6] was “inactive” throughout. Besides, the Potency entry in [7] and in [8] was “inactive” throughout.

Regarding `CCC[CH2][Sn]([CH2]CCC)([CH2]CCC)[O][Sn]([CH2]CCC)([CH2]CCC)[CH2]CCC`, the cytotoxicity in test [1] was 5.3% [at 6.97 µM]. In addition, the Potency in test [2] is 537 nM (active); in test [3], 2140 nM (active); in [4], 676 nM (active); in test [5], 191 nM (active); in test [6] it was 269 nM (active); in [7], 1700 nM (active). The Potency in test [9] was 676 nM (active). Also, the activity change, negative = cytotoxicity in test [8] was 23.4% [at 6.97 µM].

Consider `CN1[C@@H]2CC[C@H]1CC(O)C2` (some centres not stated), for which the Potency result in [1], in test [2], in [3], in test [4], in test [5] and in [6] was “inactive” throughout. Also, the Potency entry in [7], in [8] and in [9] was “inactive” each time.

For `Nc1c(Cl)c(Cl)c(Cl)c(Cl)c1Cl`, the Potency result in test [10], in test [3], in test [4], in [5], in test [6] and in [8] was “inactive” each time.

As for `O.O.O.O=C([O-])[C@H]([O-])[C@@H]([O-])C(=O)[O-].O=C([O-])[C@H]([O-])[C@@H]([O-])C(=O)[O-].[K+].[K+].[Sb+3].[Sb+3]`, the Potency result in [10], in test [1], in test [6], in test [7], in [8] and in test [9] was “inactive” each time.

Consider `[Cl-].[Cl-].[Sn+2]`, for which the Potency result in [1], in [2], in test [3], in test [4], in [5] and in test [6] was “inactive” in each case. In addition, the Potency result in [7], in test [8] and in test [9] was “inactive” each time.

On to `Nc1ccc(N=Nc2ccccc2)cc1`, for which the Potency result in test [10], in test [1], in test [3], in test [7], in test [8] and in test [9] was “inactive” throughout.

Take `CC(=O)[O][Sn]([c]1ccccc1)([c]1ccccc1)[c]1ccccc1`: the Potency in test [10] was 0.219 µM (active); in [3] it was 347 nM (active); in test [5], 43.6 nM (active); in test [6] it was 123 nM (active); in test [7], 347 nM (active); in test [9] it was 13800 nM (active). The Potency entry in test [1] was “inactive”.

`COP(=S)(NC(C)C)Oc1ccc(C)cc1[N+](=O)[O-]` (configuration not stated): the Potency result in test [1], in [2], in [3], in [4], in test [5] and in test [6] was “inactive” each time. The Potency entry in test [7], in test [8] and in [9] was “inactive” throughout.

With `c1ccc(N=NNc2ccccc2)cc1`, the Potency in test [10] is 50.7 µM (active) and 43.6 µM (active); in [6], 50700 nM (active). For the same compound, the Potency result in test [1], in test [3], in test [5], in test [7] and in test [8] was “inactive” each time.

In the case of `COC(=O)c1ccccc1S(=O)(=O)NC(=O)Nc1nc(C)nc(OC)n1`, the Potency entry in test [1], in test [2], in test [3], in test [4], in [5] and in test [6] was “inactive” throughout. Further, the Potency result in test [7] and in [8] was “inactive” each time.

On to `Cc1ccccc1OP(=O)(Oc1ccccc1C)Oc1ccccc1C`, for which the Potency entry in [10], in [1], in [3], in [4], in test [7] and in test [8] was “inactive” each time. Moreover, the Potency entry in [9] is “inactive”.

`O=S1OCC2C(CO1)C1(Cl)C(Cl)=C(Cl)C2(Cl)C1(Cl)Cl` (configuration not stated): the Potency in [10] was 49 µM (active) and 54.9 µM (active); in test [4], 48900 nM (active); in [5] it was 21.9 µM (active) and 38.9 µM (active); in test [6], 43600 nM (active); in [9], 54900 nM (active). Besides, the Potency entry in test [1] and in test [8] was “inactive” each time.
